# Test results from the supplement of paper PMC10338343.
# ± gives the standard deviation.
# Tested on: EfPiwi piRISC loaded with L1MC piRNA (26 nt)
# Assay: pre-steady-state target cleavage rate (min^-1); auxiliary factor: none (no Gtsf1); guide: L1MC piRNA 5'p-UAACUAAAUACUAUGCAAGCUGUAGG; higher = faster piRNA-guided slicing of the target
# Method in brief: (§1)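 A burst-and-steady-state fit was used to obtain the pre-steady-state cleavage rate. The input data were sequencing reads of uncleaved targets, normalised to depth and to weakly complementary targets, from a […] transcribed, DNA-blocked target RNA library mixed with 1 nM active affinity-purified piRISC holding one synthetic guide, with or without 500 nM GTSF1 partner protein, in HEPES–potassium acetate buffer at 33 °C for 0–8 or 0–960 min. Three trials were pooled and k3 was capped at 0.0001 min^-1.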
row,Sequence,pre-steady-state target cleavage rate
1,UCCUGGAUGUCGAACGUUAGUAUUUAGUUU [g2:g13:cont:t1U],< 0.0001
2,UCCUGGAUCAGCUUCGUUAGUAUUUUCAAA,< 0.0001
3,UCCUGCUACAGCUUGCAUACAUAAAUCAAA [g12:g25:cont:t1A],< 0.0001
4,UCCUGGAUGUCGAACGUUAGUCAUUUAGUUA,< 0.0001
5,UCCUGGAUGUCGAACGUUUGUAAUUAGUUA,< 0.0001
6,UCCUGGAUGUCGAACGAUAGUAUUUGAGUUA,< 0.0001
7,UCCUGGAUGUCGAACGUUAAUAUUUAGUUA,< 0.0001

# Tested on: EfPiwi piRISC loaded with piRNA #1 (26 nt)
# Assay: pre-steady-state target cleavage rate (min^-1); auxiliary factor: 500 nM Ephydatia muelleri Gtsf1; guide: piRNA #1 5'p-UGAGGUAGUAGGUUGUAUAGUAUCCA; MIWI and MILI are mouse PIWI proteins and EfPiwi is from a freshwater sponge; tags in brackets are library labels; higher = faster piRNA-guided slicing of the target
# Method in brief: as §1
row,Sequence,pre-steady-state target cleavage rate
1,GGAGACGAUACUAUACAACCUAGUAGCUCA,0.00474 ± 0.0023
2,GGAGUGGAUACUAUAGAACCUACUACCACA,0.0024 ± 0.001
3,GGAGACGAUACUAUACAACCUUCUUCCUCA,0.0037 ± 0.0019
4,GGAGUGGAUACUAUACAACCUACUAGGUCA,0.00356 ± 0.002
5,GGAGAGGAUAGUAUACAACCUACUUCCUCA,0.00319 ± 0.0018
6,GGAGACGAUACUAUACUACCUACUACGUCA,0.00262 ± 0.0017
7,GGAGACGAUACUAUACAACCAACUACCUGA,0.00427 ± 0.0022
8,GGAGACCUAUGAAUAGAACCUACUAGCUCA,< 0.0001
9,GGAGACCUUACUAUACAACCUACUACCUGCA,0.00419 ± 0.0031
10,GGAGAGGAUACUAUACAACGUACUUCCUCA,0.00375 ± 0.0013
11,GGAGAGGAAACUAUACAACCUACUUCCUCA,0.00302 ± 0.0017
